Measurements published in article PMC8384837, “Expanding the binding specificity for RNA recognition by a PUF domain”.
Residue numbers refer to the chain shown, from its start.

What was measured:
Experiment in all cases: yeast three-hybrid, YBZ-1, SC-Leu-His + 0.5 mM 3-AT, 4 days
Conditions in all cases: tags: N-Gal4 AD-HA kept; label: inside an RPR1-promoter hybrid RNA with tandem MS2 sites; ssRNA
PUM1 PUF domain R3-CRR = PUM1 PUF domain R3-CRR (Homo sapiens, UniProt Q14671 828-1176, Q939R)
Procedure, shortened: (§1)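 The interaction score is the log change in how often each variant appears, from input to selection. Frequencies came from PCR-amplified, Illumina-sequenced repeat regions of Pumilio-1 PUF domain libraries grown in strain YBZ-1 (LexA–MS2 coat fusion, HIS3 reporter) alongside matching RNA elements. Input plates were SC-Leu and selection plates were SC-Leu-His + 0.5 mM 3-AT, each for four days, and the log2 calculation used a pseudocount of 1 where a variant was absent.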

PUM1 PUF domain R3-LHG = PUM1 PUF domain R3-LHG (Homo sapiens, UniProt Q14671 828-1176, C935L;R936H;Q939G)
Procedure, shortened: as §1

PUM1 PUF domain R3-WWR = PUM1 PUF domain R3-WWR (Homo sapiens, UniProt Q14671 828-1176, C935W;R936W;Q939R)
Procedure, shortened: as §1

PUM1 PUF domain R3-SEE = PUM1 PUF domain R3-SEE (Homo sapiens, UniProt Q14671 828-1176, C935S;R936E;Q939E)
Procedure, shortened: as §1

PUM1 PUF domain R5-GRI = PUM1 PUF domain R5-GRI (Homo sapiens, UniProt Q14671 828-1176, C1007G;Q1011I)
Procedure, shortened: as §1

PUM1 PUF domain R5-GVR = PUM1 PUF domain R5-GVR (Homo sapiens, UniProt Q14671 828-1176, C1007G;R1008V;Q1011R)
Procedure, shortened: as §1

PUM1 PUF domain R5-KLH = PUM1 PUF domain R5-KLH (Homo sapiens, UniProt Q14671 828-1176, C1007K;R1008L;Q1011H)
Procedure, shortened: as §1

PUM1 PUF domain R5-KFV = PUM1 PUF domain R5-KFV (Homo sapiens, UniProt Q14671 828-1176, C1007K;R1008F;Q1011V)
Procedure, shortened: as §1

PUM1 PUF domain R4-DHR = PUM1 PUF domain R4-DHR (Homo sapiens, UniProt Q14671 828-1176, N971D;Q975R)
Procedure, shortened: as §1

PUM1 PUF domain R4-PFQ = PUM1 PUF domain R4-PFQ (Homo sapiens, UniProt Q14671 828-1176, N971P;H972F)
Procedure, shortened: as §1

PUM1 PUF domain R2-PWE = PUM1 PUF domain R2-PWE (Homo sapiens, UniProt Q14671 828-1176, N899P;Y900W;Q903E)
Procedure, shortened: as §1

PUM1 PUF domain R1-GRK = PUM1 PUF domain R1-GRK (Homo sapiens, UniProt Q14671 828-1176, S863G;Q867K)
Procedure, shortened: as §1

PUM1 PUF domain R1-KLS = PUM1 PUF domain R1-KLS (Homo sapiens, UniProt Q14671 828-1176, S863K;R864L;Q867S)
Procedure, shortened: as §1

PUM1 PUF domain R7-TSS = PUM1 PUF domain R7-TSS (Homo sapiens, UniProt Q14671 828-1176, S1079T;N1080S;E1083S)
Procedure, shortened: as §1

PUM1 PUF domain R2-NWW = PUM1 PUF domain R2-NWW (Homo sapiens, UniProt Q14671 828-1176, Y900W;Q903W)
Procedure, shortened: as §1

PUM1 PUF domain R5-ERK = PUM1 PUF domain R5-ERK (Homo sapiens, UniProt Q14671 828-1176, C1007E;Q1011K)
Procedure, shortened: as §1

PUM1 PUF domain R3-GPF = PUM1 PUF domain R3-GPF (Homo sapiens, UniProt Q14671 828-1176, C935G;R936P;Q939F)
Procedure, shortened: as §1

PUM1 PUF domain R6-QRQ = molecular target: T1, PUM1 PUF domain R6-QRQ (Homo sapiens, UniProt Q14671 828-1176, N1043Q;Y1044R)
T1 sequence: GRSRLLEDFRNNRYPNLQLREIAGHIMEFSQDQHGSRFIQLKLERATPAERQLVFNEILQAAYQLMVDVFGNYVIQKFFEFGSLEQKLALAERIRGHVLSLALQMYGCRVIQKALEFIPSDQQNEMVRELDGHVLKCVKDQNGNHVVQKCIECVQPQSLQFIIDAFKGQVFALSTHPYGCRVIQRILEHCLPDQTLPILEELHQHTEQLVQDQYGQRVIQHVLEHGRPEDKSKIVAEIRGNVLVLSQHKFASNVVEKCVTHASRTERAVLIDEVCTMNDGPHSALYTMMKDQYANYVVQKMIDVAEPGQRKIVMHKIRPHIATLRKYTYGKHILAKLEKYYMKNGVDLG
Procedure, shortened: as §1

PUM1 PUF domain R3-DFL = PUM1 PUF domain R3-DFL (Homo sapiens, UniProt Q14671 828-1176, C935D;R936F;Q939L)
Procedure, shortened: as §1

PUM1 PUF domain R6-CYT = molecular target: T2, PUM1 PUF domain R6-CYT (Homo sapiens, UniProt Q14671 828-1176, N1043C;Q1047T)
T2 sequence: T1 sequence with Q216C, R217Y, Q220T
Procedure, shortened: as §1

GGCUAGAACUAGUGGAUCCCCCGGCGCCCGGCGGCUCGAGCCCGGGUAAGUGUAAGUAGUCUGCAUGCCGCCGGGCGCCAUGCCUGCAGGUCGACUCUAGAAAACAUG
binding signal (PUM1 PUF domain R3-CRR): 1.17 log2 enrichment (interaction score)
binding signal (PUM1 PUF domain R3-LHG): 6.02 log2 enrichment (interaction score)
binding signal (PUM1 PUF domain R3-WWR): 5.22 log2 enrichment (interaction score)
binding signal (PUM1 PUF domain R3-SEE): 2.43 log2 enrichment (interaction score)

GGCUAGAACUAGUGGAUCCCCCGGCGCCCGGCGGCUCGAGCCCGGGUAAGUGUCAAUAGUCUGCAUGCCGCCGGGCGCCAUGCCUGCAGGUCGACUCUAGAAAACAUG
binding signal (PUM1 PUF domain R5-GRI): 1.2 log2 enrichment (interaction score)
binding signal (PUM1 PUF domain R5-GVR): 5.93 log2 enrichment (interaction score)
binding signal (PUM1 PUF domain R5-KLH): 2.85 log2 enrichment (interaction score)
binding signal (PUM1 PUF domain R5-KFV): 5.97 log2 enrichment (interaction score)

GGCUAGAACUAGUGGAUCCCCCGGCGCCCGGCGGCUCGAGCCCGGGUAAGUGUAUAUAGUCUGCAUGCCGCCGGGCGCCAUGCCUGCAGGUCGACUCUAGAAAACAUG
binding signal (PUM1 PUF domain R4-DHR): 4.76 log2 enrichment (interaction score)
binding signal (PUM1 PUF domain R4-PFQ): 5.54 log2 enrichment (interaction score)

GGCUAGAACUAGUGGAUCCCCCGGCGCCCGGCGGCUCGAGCCCGGGUAAGUGUAAAGAGUCUGCAUGCCGCCGGGCGCCAUGCCUGCAGGUCGACUCUAGAAAACAUG
binding signal (PUM1 PUF domain R2-PWE): 4.9 log2 enrichment (interaction score)

GGCUAGAACUAGUGGAUCCCCCGGCGCCCGGCGGCUCGAGCCCGGGUAAGUGUAAAAAGUCUGCAUGCCGCCGGGCGCCAUGCCUGCAGGUCGACUCUAGAAAACAUG
binding signal (PUM1 PUF domain R2-PWE): 2.14 log2 enrichment (interaction score)

GGCUAGAACUAGUGGAUCCCCCGGCGCCCGGCGGCUCGAGCCCGGGUAAGUGUAAAUCGUCUGCAUGCCGCCGGGCGCCAUGCCUGCAGGUCGACUCUAGAAAACAUG
binding signal (PUM1 PUF domain R1-GRK): 5.64 log2 enrichment (interaction score)
binding signal (PUM1 PUF domain R1-KLS): 3.97 log2 enrichment (interaction score)

GGCUAGAACUAGUGGAUCCCCCGGCGCCCGGCGGCUCGAGCCCGGGUAAGUUUAAAUAGUCUGCAUGCCGCCGGGCGCCAUGCCUGCAGGUCGACUCUAGAAAACAUG
binding signal (PUM1 PUF domain R7-TSS): 2.55 log2 enrichment (interaction score)

GGCUAGAACUAGUGGAUCCCCCGGCGCCCGGCGGCUCGAGCCCGGGUAAGUGUGAAUAGUCUGCAUGCCGCCGGGCGCCAUGCCUGCAGGUCGACUCUAGAAAACAUG
binding signal (PUM1 PUF domain R5-GRI): 3.52 log2 enrichment (interaction score)

GGCUAGAACUAGUGGAUCCCCCGGCGCCCGGCGGCUCGAGCCCGGGUAAGUGUUAAUAGUCUGCAUGCCGCCGGGCGCCAUGCCUGCAGGUCGACUCUAGAAAACAUG
binding signal (PUM1 PUF domain R5-GRI): 3.43 log2 enrichment (interaction score)
binding signal (PUM1 PUF domain R5-GVR): 1.75 log2 enrichment (interaction score)
binding signal (PUM1 PUF domain R5-KFV): 6.19 log2 enrichment (interaction score)

GGCUAGAACUAGUGGAUCCCCCGGCGCCCGGCGGCUCGAGCCCGGGUAAGUGUAAAUUGUCUGCAUGCCGCCGGGCGCCAUGCCUGCAGGUCGACUCUAGAAAACAUG
binding signal (PUM1 PUF domain R1-GRK): 3.96 log2 enrichment (interaction score)

GGCUAGAACUAGUGGAUCCCCCGGCGCCCGGCGGCUCGAGCCCGGGUAAGUGUAAUUAGUCUGCAUGCCGCCGGGCGCCAUGCCUGCAGGUCGACUCUAGAAAACAUG
binding signal (PUM1 PUF domain R3-CRR): 2.3 log2 enrichment (interaction score)
binding signal (PUM1 PUF domain R3-LHG): 4.7 log2 enrichment (interaction score)
binding signal (PUM1 PUF domain R3-WWR): 3.35 log2 enrichment (interaction score)

GGCUAGAACUAGUGGAUCCCCCGGCGCCCGGCGGCUCGAGCCCGGGUAAGUGUACAUAGUCUGCAUGCCGCCGGGCGCCAUGCCUGCAGGUCGACUCUAGAAAACAUG
binding signal (PUM1 PUF domain R4-DHR): 6.79 log2 enrichment (interaction score)

GGCUAGAACUAGUGGAUCCCCCGGCGCCCGGCGGCUCGAGCCCGGGUAAGUGUAAAUAGUCUGCAUGCCGCCGGGCGCCAUGCCUGCAGGUCGACUCUAGAAAACAUG
binding signal (PUM1 PUF domain R2-NWW): 3.94 log2 enrichment (interaction score)
binding signal (PUM1 PUF domain R3-CRR): 2.78 log2 enrichment (interaction score)
binding signal (PUM1 PUF domain R5-ERK): 4.01 log2 enrichment (interaction score)
binding signal (PUM1 PUF domain R3-GPF): 5.65 log2 enrichment (interaction score)
binding signal (PUM1 PUF domain R6-QRQ): 2.52 log2 enrichment (interaction score)
binding signal (PUM1 PUF domain R5-GRI): 3.04 log2 enrichment (interaction score)
binding signal (PUM1 PUF domain R3-DFL): 2.6 log2 enrichment (interaction score)
binding signal (PUM1 PUF domain R3-WWR): 0.59 log2 enrichment (interaction score)
binding signal (PUM1 PUF domain R5-KFV): 3.95 log2 enrichment (interaction score)

GGCUAGAACUAGUGGAUCCCCCGGCGCCCGGCGGCUCGAGCCCGGGUAAGUGAAAAUAGUCUGCAUGCCGCCGGGCGCCAUGCCUGCAGGUCGACUCUAGAAAACAUG
binding signal (PUM1 PUF domain R6-CYT): 3.1 log2 enrichment (interaction score)
